High-throughput results: PubChem, National Center for Advancing Translational Sciences (NCATS)
AmpC detergent: blocks E. coli AmpC beta-lactamase in detergent assay. AID 485294. 370,000 compounds, 0.041% hits. AmpC hydrolysis of nitrocefin, absorbance 480 nm, 0.01% Triton. Potency, µM (doses to about 114 µM), for the others: at the highest dose activity change, negative = inhibition, usual class: inhibitors;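 note: potency is the fitted concentration of half-maximal effect; 0% = no-compound wells and -100% = no-enzyme wells; nearly all actives have a fitted effect of over 25% in size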
Target sequence (P00811 whole entry, looked up): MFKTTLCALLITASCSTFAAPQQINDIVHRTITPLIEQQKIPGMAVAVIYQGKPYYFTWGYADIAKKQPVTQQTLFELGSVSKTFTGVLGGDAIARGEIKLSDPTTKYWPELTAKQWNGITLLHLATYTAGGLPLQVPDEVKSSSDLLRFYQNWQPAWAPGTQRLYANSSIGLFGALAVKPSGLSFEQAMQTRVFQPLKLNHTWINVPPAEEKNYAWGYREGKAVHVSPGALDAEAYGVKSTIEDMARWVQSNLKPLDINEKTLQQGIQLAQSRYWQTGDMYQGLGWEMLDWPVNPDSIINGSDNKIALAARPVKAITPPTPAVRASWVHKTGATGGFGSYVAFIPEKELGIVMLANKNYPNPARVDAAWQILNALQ
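20 mM phosphate pH 7.0 + 0.01% (detergent screen) or 0.0001% Triton X-100; 5.3 nM AmpC reagent; cpd preinc 15 min RT; nitrocefin (800 uM stock) to start; A480 q20 s × 4 min; Activity was normalised to no-enzyme and no-compound control wells.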
Vaccinia mCherry: vaccinia inhibition (mCherry reporter); Vaccinia virus mCherry reporter infection, fluorescence; AID 720579; 310,000 compounds, 0.63% hits; Potency, µM (top dose mostly 36.5 µM), for the others: at the highest dose activity change, negative = inhibition, actives largely listed as inhibitors; calls by dose curve; tested in A549 cells; note: potency is the fitted concentration of half-maximal effect; % is set by controls: 0 for no effect and ±100 for the full control effect; nearly all actives have a fitted effect of over 35% in size
SARS PLpro yeast-1: inhibitors of SARS-CoV papain-like protease in yeast; S. cerevisiae expressing SARS-CoV PLpro, growth rescue; Potency, µM (top dose mostly 32.9 µM), inactives show top-dose activity, positive = growth rescue, actives largely listed as activators; 330,000 compounds, 0.19% hits; AID 485353; calls by dose curve; note: potency is the fitted concentration of half-maximal effect; 0% is about no effect; nearly all actives have a fitted effect of over 55% in size
AMA1 RON2 block: disrupts binding of P. falciparum AMA1 to RON2 | AlphaScreen AMA1-biotinylated RON2 peptide binding | Potency, µM (series often up to 58.2 µM), inactives show at the highest dose activity change, negative = inhibition, usual class: inhibitors | 360,000 compounds, 0.2% hits;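 note: potency is the fitted concentration of half-maximal effect; 0% = vehicle wells and -100% = peptide control; nearly all actives have a fitted effect of over 45% in size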
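AMA1 (3D7) with his tag at 25 nM final met compounds first, then biotinylated RON2 peptide at 25 nM; detection used donor plus acceptor beads, 10 µg/mL apiece, read by AlphaScreen after 30 min at room temperature.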
AmpC inh no detg: inhibitors of E. coli AmpC beta-lactamase without detergent; Potency, µM (doses to about 57.1 µM), without a hit: at the top dose activity change, negative = inhibition, usual class: inhibitors; AmpC nitrocefin hydrolysis, absorbance 480 nm, 0.0001% Triton; 330,000 compounds, 0.52% hits; P00811;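 note: potency is the fitted concentration of half-maximal effect; plate controls were no compound for no effect and no enzyme for full effect; nearly all actives have a fitted effect of over 20% in size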
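AmpC (5.3 nM in the dispensed reagent) in 20 mM phosphate pH 7.0 with 0.01% (detergent screen) or 0.0001% Triton X-100 was preincubated with compounds for 15 min at room temperature. Nitrocefin was then added from an 800 uM solution, and hydrolysis was followed at 480 nm.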
Vaccinia Venus: inhibitors of vaccinia virus (Venus reporter) | Vaccinia virus Venus reporter expression, fluorescence | Potency, µM (highest dose often 36.5 µM), for inactives: at the top dose activity change, negative = inhibition, most hits filed as inhibitors | 330,000 compounds, 0.46% hits | AID 720580; calls by dose curve; tested in A549 cells; note: potency is the fitted concentration of half-maximal effect; % is set by controls: 0 for no effect and ±100 for the full control effect; nearly all actives have a fitted effect of over 30% in size
SARS PLpro yeast-2: Rescues yeast growth by inhibiting SARS-CoV PLpro. 1,000 compounds, 19% hits. shares compounds with SARS PLpro yeast-1. AID 652038. calls only. yeast expressing SARS-CoV PLpro, growth phenotype rescue; call rule not given here
Numbers without * were called inactive; i = inactive; ? = inconclusive; . = no result given; + = active, no number; [ ] = dose if it differs, or a comment. The list is not random: actives were taken first. Their share in the collection is about 1.4%. Unless noted, calls come from the whole dose curve; as a rule, active = well fitted curve in the direction sought with a large enough effect; inconclusive = small, poorly fitted or top-dose-only effect, or another doubt; inactive = no such curve, though single readings can be large; an effect the other way counts as inactive or inconclusive.

SMILES	AmpC detergent	Vaccinia mCherry	SARS PLpro yeast-1	AMA1 RON2 block	AmpC inh no detg	Vaccinia Venus	SARS PLpro yeast-2
COc1cc(C(c2oc(CO)cc(=O)c2O)c2oc(CO)cc(=O)c2O)cc(OC)c1OC	-6%	.	?	14%	-8%	.	i
Cc1ccc(C)c(NC(=O)C(=O)NCCCN2CCOCC2)c1	2%	-14%	1%	14%	-19%	-6%	.
Cn1ncc(Cl)c1C(=O)N/N=C/c1ccccn1	-14%	-8%	?	78%	-8%	-8%	+
CC(OC(=O)CNC(=O)c1ccccc1)C(=O)Nc1ccc(S(=O)(=O)N2CCOCC2)cc1 (stereo not drawn)	-16%	-16%	?	8%	-19%	-9%	i
Cc1ccc(C)c(N=Nc2ccc(O)c3ncccc23)c1	12%	.	?	44%	-29%	.	.
COc1ccc(F)c(CN2CCC3(CCC(CNC(=O)c4cc(C)nn4C)O3)CC2)c1 (stereo not drawn)	.	-16%	.	.	.	-10%	.
O=C(Nc1ccc(Br)cc1)c1cccn1-c1ncc(C(F)(F)F)cc1Cl	-2%	.	?	7%	-27%	.	i
CCOc1ccc(-c2c(C(=O)N/N=C/c3ccc(OC)cc3)nnn2-c2nonc2N)cc1	-10%	1%	20µM*	15%	-17%	3%	i
S=C(NCc1ccccc1)N/N=C/c1cccs1	2%	.	5.6µM*	78%	-29%	.	+
COc1ccc(OC)c(C2/C(=C(/O)c3ccc(C)cc3)C(=O)C(=O)N2Cc2ccco2)c1 (stereo not drawn)	6%	i	10µM*	0%	-33%	5%	i
COC(=O)Nc1ccc(S(=O)(=O)Nc2ccc(O)cc2)cc1	-2%	-15%	?	11%	-17%	-22%	i
O=C(NC1CCCC1)c1ccc2nc(-c3ccco3)c(-c3ccco3)nc2c1	2%	-15%	1%	-10%	-28%	-24%	.
N#CC(c1ccc(Cl)cc1)N1CCOCC1 (stereo not drawn)	-7%	-17%	0%	1%	-9%	-21%	.
CNc1nc(-c2ccccn2)nnc1-c1ccccc1	-2%	?	?	-11%	5%	?	i
CCCCC(=O)NNC(=S)NC(=O)CCC	1%	-2%	16µM*	28%	-11%	5%	i
COCCC1CCCCN1C(=O)c1cc(COc2ccc(-n3cncn3)cc2)on1 (stereo not drawn)	1%	-20%	?	7%	89%	-21%	i
COc1cccc(-c2c(NC(=O)c3ccco3)oc3ccccc3c2=O)c1	0%	11%	?	5%	-42%	-2%	i
Cc1oc(-c2ccccc2NC(=O)C2CCC2)nc1CNC(=O)c1ccccn1	.	-5%	.	.	.	-1%	.
O=C(Cn1nnc(-c2ccccc2F)n1)Nc1ccc2c(c1)OCO2	-8%	3%	?	-3%	-33%	8%	i
COc1ccc(/C=N/NC(=O)c2nc(-c3ccccc3)n(-c3ccccc3)n2)c(O)c1	?	3.2µM*	2.8µM*	52%	-35%	?	+
Nc1c(Cl)cc(-c2[nH]c3cc(C(=O)NCCO)ccc3c(=O)c2O)cc1Cl	?	-2%	?	83%	-5%	6%	+
COc1ccccc1CN(Cc1cc2cc(C)ccc2[nH]c1=O)Cc1nnnn1Cc1ccco1	-14%	.	-3%	-8%	-10%	?	.
N#CC1C(=O)NC(N2CCN(c3ccccc3)CC2)=NC12CCCCC2 (stereo not drawn)	-10%	.	16µM*	-7%	-14%	.	i
Cc1ccc(C)c(/C=N/NC(=S)NC(C)C)c1	?	-4%	7.1µM*	21%	-23%	-17%	?
CC(C)c1ccc(/C=C/C(=O)Nc2nc3ccc([N+](=O)[O-])cc3s2)cc1	-4%	.	-1%	10%	-28%	.	.
SMILES	AmpC detergent	Vaccinia mCherry	SARS PLpro yeast-1	AMA1 RON2 block	AmpC inh no detg	Vaccinia Venus	SARS PLpro yeast-2
COc1cccc(CN2C(=O)NC(C)(C3CCN(Cc4ccc(C)o4)CC3)C2=O)c1OC (stereo not drawn)	.	-24%	.	.	.	-20%	.
COc1ccccc1CNC(=S)NCCc1ccccc1	-13%	-4%	?	-1%	-20%	4%	?
CCOC(=O)CSc1nc2ccccc2c(=O)n1CCc1ccc(OC)c(OC)c1	-8%	2%	.	.	.	3%	.
Cc1ccc(C)c(/C=N/NC(=S)NCCc2ccccc2)c1	0%	-15%	.	20%	-33%	-5%	?
COc1cc(=O)n2c(c1C(=O)N(C)C(C)c1ccco1)CCN(C(=O)c1ccc(C(C)=O)cc1)CC2 (stereo not drawn)	.	i	.	.	.	0%	.
Cc1sc2nc(CN(C(=O)NC3CCCCC3)C3CCCC3)[nH]c(=O)c2c1C	6%	.	3.5µM*	40%	-26%	.	?
CN(CC1CCCO1)S(=O)(=O)c1ccc(C(=O)Nc2ccc(S(N)(=O)=O)cc2)cc1 (stereo not drawn)	3%	-11%	0.4µM*	-5%	-6%	-7%	i
CC(C)CNC(=O)c1cc([N+](=O)[O-])ccc1N1CCOCC1	7%	-8%	?	-4%	-47%	-5%	i
O=C(O)CN(CC(=O)O)CC1=CC2C(=CC1=O)Oc1cc(O)c(CN(CC(=O)O)CC(=O)O)cc1C21OC(=O)c2ccccc21 (stereo not drawn)	.	45%	.	.	.	i	.
COc1ccc(CN2CCCC(n3cc(C(=O)N4CCCCC4)nn3)C2)c(OC)c1OC (stereo not drawn)	.	-6%	.	.	.	-7%	.
O=c1cc(CO)oc(C(Nc2ccccn2)c2ccc(F)cc2)c1O (stereo not drawn)	-8%	.	-1%	-13%	-20%	.	.
Cc1cc(Nc2ccccc2F)n2nc(-c3ccccc3)nc2n1	21%	-22%	.	.	.	-8%	.
C=C1CCC[C@]2(C)C[C@H]3OC(=O)C(CNC(C)CC)[C@H]3CC12 (stereo partly drawn)	2%	.	0%	3%	-30%	.	.
CC(COC(=O)c1ccccc1)(COC(=O)c1ccccc1)/[N+]([O-])=C/c1ccccc1	-11%	-15%	?	-23%	-22%	-4%	i
CCC(=O)NC(c1ccc(OC)cc1)c1cc(Cl)c2cccnc2c1O (stereo not drawn)	2%	?	-1%	89%	6%	?	.
O=C(CN1C(=O)NC2(CCCC2)C1=O)N1CCN(S(=O)(=O)c2cccc(F)c2)CC1	-4%	-16%	.	16%	0%	-9%	i
Cc1cc(C)nc(S[C@H]2C[C@@H](C(=O)N3CCN(c4ccccc4F)CC3)N(Cc3ccccc3C(F)(F)F)C2)n1	.	-1%	.	.	.	-4%	.
CCCCCC(=O)Nc1ccc(Cc2ccncc2)cc1	1%	.	13µM*	10%	-12%	-10%	i
